Measured values from a collection of fitness landscapes (doi:10.1126/science.1257360).
Over roughly 140,000 sequences, “enrichment ratio after two sorts for PhoP signalling” has its median near 0; the highest 2% begin near 11. The list comes from a sample in which the highest values are over-represented; it also holds similar and randomly drawn sequences.

B1: PhoQ; a variant is named by its letters at X, in order, P23837 (parent)
chain: MKKLLRLFFPLSLRVRFLLATAAVVLVLSLAYGMVALIGYSVSFDKTTFRLLRGESNLFYTLAKWENNKLHVELPENIDKQSPTMTLIYDENGQLLWAQRDVPWLMKMIQPDWLKSNGFHEIEADVNDTSLLLSGDHSIQQQLQEVREDDDDAEMTHSVAVNVYPATSRMPKLTIVVVDTIPVELKSSYMVWSWFIYVLSANLLLVIPLLWVAAWWSLRPIEALAKEVRELEEHNRELLNPATTRELTSLVRNLNRLLKSERERYDKYRTTLTDLTHSLKTPLXXLQXXLRSLRSEKMSVSDAEPVMLEQISRISQQIGYYLHRASMRGGTLLSRELHPVAPLLDNLTSALNKVYQRKGVNISLDISPEISFVGEQNDFVEVMGNVLDNACKYCLEFVEISARQTDEHLYIVVEDDGPGIPLSKREVIFDRGQRVDTLRPGQGVGLAVAREITEQYEGKIVAGESMLGGARMEVIFGRQHSAPKDE

Variants of: B1
Assay: enrichment ratio after two sorts for PhoP signalling (ratio (wild type AVST 3.29)); higher = more functional
Details: with PhoP (E. coli)

Variant	enrichment ratio
DNCI	≤ 0.25
VVVI	≤ 0.25
MDLY	≤ 0.25
TMFE	≤ 0.25
MWWC	≤ 0.25
SMAT	7.92
SMAG	11.3
SMAY	25.3
SMVG	8.8
SMGD	1.08
SMRY	≤ 0.25
SMYI	≤ 0.25
SMAN	6.01
SMGY	7.3
SMAI	13.5
SMTG	5.2
SMAS	11.6
HEDR	≤ 0.25
DAFY	≤ 0.25
QNHA	≤ 0.25
MIDS	≤ 0.25
PWKL	≤ 0.25
HVPL	≤ 0.25
VFFI	≤ 0.25
KESQ	≤ 0.25

Variant	enrichment ratio
HGIC	≤ 0.25
MKCM	≤ 0.25
AKCM	15.6
HKCM	≤ 0.25
KKCM	≤ 0.25
TKCM	46.1
AICM	6.05
SKKH	≤ 0.25
PYDF	≤ 0.25
MIQV	≤ 0.25
GAMG	≤ 0.25
RSLI	≤ 0.25
FALS	8.07
VSLI	14
ISLT	0.863
FALA	5.9
NSLI	4.88
VSLA	0.756
ISLA	≤ 0.25
TSLI	11.8
FALI	15.1
ISLI	11.2
MMLI	≤ 0.25
ENRC	≤ 0.25
VSCH	2.85

Variant	enrichment ratio
TYRA	≤ 0.25
DETW	≤ 0.25
WTDY	≤ 0.25
PCSF	≤ 0.25
NFAL	≤ 0.25
WRVV	≤ 0.25
FCLI	7.58
FSLI	12.9
KSLI	≤ 0.25
PMYI	≤ 0.25
SDIH	2.15
TKIH	15.7
SQIH	12.4
SCIH	1.7
KKIH	≤ 0.25
HKIH	≤ 0.25
GFSR	≤ 0.25
REWS	≤ 0.25
WQHV	≤ 0.25
ASQY	≤ 0.25
LEFA	1.62
LEWC	17.6
LEFC	12.9
LRWC	≤ 0.25
LLWC	≤ 0.25

Variant	enrichment ratio
LEFP	≤ 0.25
WGSE	≤ 0.25
FYLD	≤ 0.25
PSVE	≤ 0.25
TCQQ	11.5
KCQY	≤ 0.25
TCIS	≤ 0.25
KSWN	≤ 0.25
TCVQ	≤ 0.25
FCQI	≤ 0.25
TCQY	31.4
TCGQ	≤ 0.25
TCWN	14.9
KCQI	≤ 0.25
TCII	≤ 0.25
TCQI	15.2
SLAF	8.18
TQKA	≤ 0.25
TAWY	6.15
HCAS	≤ 0.25
TCQA	16.2
TCEN	0.333
TCQP	≤ 0.25
TYMN	0.285
KCQA	≤ 0.25

Variant	enrichment ratio
TCVN	2.66
TCMN	58.3
TCDN	≤ 0.25
TCQN	23
SCQA	≤ 0.25
TCQK	14.2
TCQF	6.94
MRIG	≤ 0.25
IPRI	≤ 0.25
IFEI	≤ 0.25
CNHC	≤ 0.25
QRMF	≤ 0.25
HTHA	≤ 0.25
KCQL	≤ 0.25
TCQL	13.2
FCQL	≤ 0.25
HEQY	≤ 0.25
HECS	2.84
HEQP	≤ 0.25
HECV	15.4
HESH	≤ 0.25
HEQV	25.5
HNSW	≤ 0.25
ERQE	≤ 0.25
SAFP	≤ 0.25

Variant	enrichment ratio
QGAG	≤ 0.25
QVAH	≤ 0.25
AGQL	11.6
GGQL	≤ 0.25
AIQL	11.7
CGQL	14.3
AKQL	≤ 0.25
ADQL	≤ 0.25
TGQL	5.01
AQQL	≤ 0.25
WIQL	≤ 0.25
MQGH	≤ 0.25
FDDD	≤ 0.25
AMFM	≤ 0.25
PNFI	≤ 0.25
KCCR	≤ 0.25
RQPM	≤ 0.25
IGQV	≤ 0.25
GHHN	≤ 0.25
PRDV	≤ 0.25
SEQG	17.8
AEQG	≤ 0.25
AQQG	12.7
SLQG	≤ 0.25
AKQG	≤ 0.25

Variant	enrichment ratio
SQQG	6.66
HAGM	≤ 0.25
HMVE	≤ 0.25
VFKE	≤ 0.25
HGRI	≤ 0.25
FPCA	≤ 0.25
GKQD	≤ 0.25
NAHY	≤ 0.25
MAHY	20.2
TAPI	≤ 0.25
AHHY	≤ 0.25
TAHY	27.1
KAHY	≤ 0.25
NMRM	≤ 0.25
KACT	≤ 0.25
AQCT	20.8
AWCT	≤ 0.25
YACT	0.253
AACT	12.4
AHCT	≤ 0.25
SNCT	8.8
RICT	≤ 0.25
AICT	18
EQCT	≤ 0.25
NICT	≤ 0.25

Variant	enrichment ratio
ANCT	21
ALFD	≤ 0.25
SHFP	0.324
WCTK	≤ 0.25
FYGE	≤ 0.25
MNPG	≤ 0.25
FEMT	3.56
ENFC	≤ 0.25
SYCA	≤ 0.25
EDSI	≤ 0.25
SHNH	1.34
QHGY	8.42
THNH	16.2
QHNH	13.9
QHNS	5.2
QHNY	27.5
QHRI	≤ 0.25
QHRH	≤ 0.25
NHNH	≤ 0.25
LVRE	≤ 0.25
